Sampled rows, rich in hits. Any-hit rate of the full collection: about 5.4%.
12-hLO inh: 12-hLO (ALOX12) enzyme inhibition. P18054. purified 12-hLO, xylenol orange hydroperoxide absorbance. Potency, µM (highest dose often 57.1 µM), for the others: at the top dose activity change, negative = inhibition, most hits filed as inhibitors. 0.12% of 150,000 active. AID 1452; also: potency is read from the fitted curve at half-maximal effect; nearly all actives have a fitted effect of over 55% in size
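Hydroperoxide formation by human 12-lipoxygenase from 40 uM arachidonic acid was followed colorimetrically via ferric-xylenol orange complex, using the 573/405 nm absorbance ratio. Enzyme concentration was 150 nM, with 30 min reaction at room temperature.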
15-hLO-2 inh: 15-hLO-2 (ALOX15B) enzyme inhibition; O15296; purified 15hLO-2, xylenol orange hydroperoxide absorbance; Potency, µM (series often up to 57.1 µM), without a hit: at the highest dose activity change, negative = inhibition, usual class: inhibitors; 0.56% of 110,000 active; also: potency is read from the fitted curve at half-maximal effect; nearly all actives have a fitted effect of over 60% in size
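Enzyme 50 nM, AA 45 uM, 25 mM Hepes pH 7.5 + 0.01% Triton X-100; cpd preinc 15 min RT, rxn 90 min RT; stop/detect with 200 uM XO + 300 uM Fe(II) in 50 mM H2SO4, 30 min; A573/A405.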
IMPase Li cell: membrane-permeable IMPase blocker, potentiated with lithium; Potency, µM (doses to about 59.4 µM), without a hit: at the top dose activity, negative = IMPase inhibition, actives largely listed as inhibitors; AID 1457; CHO-M1 cells, IP1 TR-FRET (IP-One), carbachol + lithium; 0.35% of 210,000 active;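 also: IP1 builds up when IMPase is blocked and the TR-FRET signal falls; potency is read from the fitted curve at half-maximal effect; plate controls were basal vehicle for no effect and high inhibitor control for full effect; nearly all actives have a fitted effect of over 50% in size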
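Lithium-sensitised IP1 accumulation assay; M1-expressing CHO cells treated 30 min at 37C with compound. Competitive antibody detection by time-resolved FRET followed a 10 min room-temperature lysis step.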
IMPase cell inh: IMPase inhibition in cells | P97697 | CHO-M1 cells, IP1 accumulation, HTRF TR-FRET ratio | inhibition (IP1 accumulation), % at 46.1 µM | 120,000 tested, under 10 active | AID 901; active = well fitted curve in the direction sought with a large enough effect in the signal ratio, not every such curve was filed as active; inconclusive = small, poorly fitted or top-dose-only effect, or a change in a side signal; inactive = no such curve, though single readings can be large or run the other way; the % refers to the signal ratio;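 also: cells stimulated with carbachol in lithium chloride buffer; plate controls were DMSO basal wells for no effect and reference inhibitor wells for full effect; higher means more IMPase inhibition seen as more IP1 and lower FRET ratio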
Target sequence (P97697 whole entry, looked up): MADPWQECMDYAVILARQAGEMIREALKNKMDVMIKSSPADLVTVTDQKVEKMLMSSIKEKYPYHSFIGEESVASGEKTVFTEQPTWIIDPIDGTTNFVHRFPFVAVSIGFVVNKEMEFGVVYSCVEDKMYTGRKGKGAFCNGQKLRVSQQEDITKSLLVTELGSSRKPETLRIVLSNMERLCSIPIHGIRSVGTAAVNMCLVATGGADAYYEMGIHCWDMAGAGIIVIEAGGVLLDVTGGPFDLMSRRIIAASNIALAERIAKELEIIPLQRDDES
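Cellular IMPase inhibition is scored as a rise in cytosolic IP1, detected by competitive TR-FRET between d2-labelled IP1 and a europium anti-IP1 antibody. M1-expressing CHO cells were stimulated with carbachol for 30 min at 37C, with lithium (50 mM LiCl) present in the buffer.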
HPGD inh: HPGD (human) dehydrogenase inhibition; P15428; purified HPGD, NADH fluorescence kinetic, PGE2 substrate; Potency, µM, for inactives: at the highest dose activity change, negative = inhibition, most hits filed as inhibitors; 4.3% of 150,000 active; AID 894; active = well fitted inhibition curve with a large enough effect, not every such curve was filed as active; inconclusive = small, poorly fitted or top-dose-only effect, or another doubt; inactive = no such curve, though single readings can be large or run the other way; also: potency is read from the fitted curve at half-maximal effect
Target sequence (P15428 whole entry, looked up): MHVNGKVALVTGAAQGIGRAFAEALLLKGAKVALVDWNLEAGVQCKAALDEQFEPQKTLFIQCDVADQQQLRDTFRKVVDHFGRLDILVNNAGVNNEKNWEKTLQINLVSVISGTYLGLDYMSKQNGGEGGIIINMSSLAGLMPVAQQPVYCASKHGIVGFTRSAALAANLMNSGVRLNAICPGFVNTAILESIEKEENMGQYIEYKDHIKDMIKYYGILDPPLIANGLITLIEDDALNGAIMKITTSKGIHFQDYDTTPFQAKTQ
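NADH formation kinetics: reaction with 30 uM PGE2 and 1 mM NAD+ (final), 20 nM enzyme, Tris-HCl pH 8 with Tween 20, after 15 min compound preincubation at room temperature. Fluorescence change, last versus first of five reads.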
PNC assembly inh: blocks assembly of the perinucleolar compartment; PC3M PTB-GFP, PNC prevalence imaging, 16 h; stronger effect = lower value; activity change (PNC), negative = inhibition, % at 10 µM; 3.1% of 140,000 active;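 active = readout at or below -70, meaning at least 70% loss of cells showing the perinucleolar compartment, a nuclear body marking cancer cells; inconclusive = readout between -30 and a set limit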;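 also: plate controls were DMSO wells for no effect and camptothecin positive control wells for full effect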
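Compounds are pinned in duplicate onto adhered PC3M cells stably expressing GFP-tagged PTB and incubated 16 h at 37 C. Cells are then fixed, nuclei stained with Hoechst, and PNC-positive cells counted.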
The depositor's hits bear a star; ? = inconclusive; . = no result given; [ ] = dose if it differs, or a comment. Unless noted, calls follow the shape of the dose curve; as a rule, active = well fitted curve in the direction sought with a large enough effect; inconclusive = small, poorly fitted or top-dose-only effect, or another doubt; inactive = no such curve, though single readings can be large; an effect the other way counts as inactive or inconclusive. Unless noted, % is scaled to controls: 0 for no effect and ±100 for the full control effect.

SMILES	12-hLO inh	15-hLO-2 inh	IMPase Li cell	IMPase cell inh	HPGD inh	PNC assembly inh
CCOCCCNC(=O)c1ccc2c(c1)ncn2C1CCCC1	2%	4%	13%[38.3 µM]	-8	18µM*	-23
CCCCCCN(CCCCCC)C(=O)Cc1c(-c2ccc(Cl)cc2)[nH]c2ccc(Cl)cc12	-2%	14%	-12%	3	?	.
CCOC(=O)CSc1nnc(-c2ccccc2NC(=O)c2ccccc2)o1	-5%	10%	11µM*	2	-23%	?
CC1(C)[C@@H]2CC[C@@]1(C)C(=O)C2	4%[0.00818 µM]	-2%[0.0915 µM]	5%	2	-5%	.
COc1cccc(-n2c(COc3ccc(C)cc3)nnc2SCC(=O)O)c1	4%	-13%	-8%[38.3 µM]	-3	25µM*	51
O=C(CN1CCC(NC(=O)c2ccco2)CC1)Nc1ccccc1[N+](=O)[O-]	.	.	1%	.	.	.
C/C(=C\C(=O)c1ccncc1)Nc1ccccc1O	-1%	-18%	2%[38.3 µM]	3	14µM*	-2
Cc1sc2nc(SCC(=O)N3CCOCC3)[nH]c(=O)c2c1C	-7%	-6%	19%[38.3 µM]	1	16µM*	16
C=CCCCC	-2%	-11%	4%	.	-7%	.
Clc1ccc(-c2nnc3sc(-c4ccccn4)nn23)cc1	-7%	-6%	0%[38.3 µM]	0	-8%	?
COc1cc(C(=O)N2CCN(c3cc(Cl)ccc3Cl)CC2)cc(OC)c1OC	5%	.	20%	5	1%	-88*
COc1ccc2nc(NC(=O)CSc3nccc(C)n3)sc2c1	-7%	-2%	9%[38.3 µM]	10	-23%	13
CCN(CC)C(=O)c1cccc(C)c1	4%	-18%	4%	.	25µM*	.
CC1CN=C(N(C(=O)Nc2ccccc2)c2ccc(F)cc2)S1 (stereo not given)	1%	24%	5%[38.3 µM]	4	10µM*	-26
N/C(=N\OC(=O)C(c1ccccc1)c1ccccc1)c1ccccn1	-3%	.	7%	.	-12%	?
COc1cccc(Nc2ncc3nc(C)c(=O)n(CCc4ccccc4)c3n2)c1	.	3%	15%	.	.	.
CN(C)c1ccc(N2C(=O)CC(Nc3ccc(N4CCOCC4)cc3)C2=O)cc1 (stereo not given)	-7%	.	3%	9	1%	?
COc1ccc(N2C(=O)CC(N3CCN(C4CCc5ccccc5C4)CC3)C2=O)cc1 (stereo not given)	-1%	17%	23%[38.3 µM]	18	-3%	-121*
Cc1nc2cnc(N3CCOCC3)nc2n(C[C@H]2CCCO2)c1=O	.	-11%	-5%	.	.	.
COC(=O)c1cnn2c(C)c(Cc3cccc(F)c3)c(C)nc12	-1%	.	0%	-16	?	-88*
O=C(O/N=C(\c1ccccc1)c1ccncc1)c1ccccc1Cl	.	.	-8%	.	.	.
CCOC(=O)/C=C1\Nc2ccccc2SC1=O	-3%	-12%	-1%[38.3 µM]	7	-22%	?
CC(=O)c1ccc2c(c1)C1C=CCC1C(C(=O)O)N2 (stereo not given)	.	.	13%	.	.	.
CCOC(=O)c1ccc(Oc2nc(OC)nc(N(C)C)n2)cc1	0%	.	7%	1	-15%	-93*
CN(C)c1ccc(/C=C(/NC(=O)c2ccccc2)C(=O)N/N=C/c2ccc([N+](=O)[O-])c(O)c2)cc1	-3%	43%[11.4 µM]	47%[38.3 µM]	17[1.84 µM]	16µM*	39
C/C(Cl)=C/Cn1c(SC(C)C)nc2c1c(=O)[nH]c(=O)n2C	-3%	-1%	-5%[38.3 µM]	?	?	22
C=C(C)C(=O)OCC(C)O (stereo not given)	5%	3%	-7%	.	-3%	.
C=C(C)CN(CC)C(=O)CSc1nc2ncc(Cl)cc2[nH]1	-4%	-1%	-4%[38.3 µM]	-6	14µM*	-28
CC#CCC1(C(=O)OC)C(=O)NC[C@H]1c1ccccc1 (stereo not given in full)	4%	.	-6%	.	-4%	.
COc1ccc(N(C)C(=O)c2cnc(N3CCN(c4ncccn4)CC3)c3ccccc23)cc1	-2%	-11%	-7%[38.3 µM]	12	28µM*	12

Assay outcomes (PubChem)
